The values that follow come from PubChem BioAssay (NCI).

The panel holds about 79,000 compounds, 15% with a hit somewhere; the sample as a whole holds those more often. Unmarked numbers belong to inactive results. Activity calls are given as the source filed them. Rule as the data show it: active = growth inhibition above about 70%; inactive = the rest.

Assay [1] can be described thus: NCI Yeast Anticancer Drug Screen. Data for the rad50 strain (AID 155).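 Also: 0% = growth of vehicle-only cultures of the same strain.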 The settings on record: S. cerevisiae rad50 strain growth inhibition, hits give high values. Put shortly: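 DNA repair mutant yeast, compound exposure, growth read-out; inhibition is taken relative to vehicle.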
Assay [2] is described as follows: NCI Yeast Anticancer Drug Screen. Data for the mec2-1 strain (AID 157). The settings on record: S. cerevisiae mec2-1 strain, hits give high values. The essentials: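 Yeast mec2-1 mutant treated with compound. Readout: growth inhibition vs vehicle controls.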
A short description of assay [3]: NCI Yeast Anticancer Drug Screen. Data for the sgs1 mgt1 strain (AID 161).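 Also: 0% = growth of cultures given vehicle only.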 Particulars: S. cerevisiae sgs1 mgt1 strain, hits give high values. The essentials:
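Test agents were incubated with a DNA-repair-mutant yeast strain. Growth was then read and compared against vehicle-treated controls.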

A short description of assay [4]: NCI Yeast Anticancer Drug Screen. Data for the cln2 rad14 strain (AID 165).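 Also: 0% = growth equal to vehicle treated cultures.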 Particulars: S. cerevisiae cln2 rad14 strain, hits give high values. The essentials:
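cln2 rad14 yeast strain; compound exposure; growth inhibition read vs vehicle controls.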

Assay [5] can be described thus: NCI Yeast Anticancer Drug Screen. Data for the bub3 strain (AID 167). Particulars: S. cerevisiae bub3 mutant strain, hits give high values. The essentials: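 In this screen, a yeast mutant lacking normal mitotic checkpoint function is challenged with compound. Relative growth versus vehicle gives the inhibition value.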
The nature of assay [6]: NCI Yeast Anticancer Drug Screen. Data for the mlh1 rad18 strain (AID 175). Particulars: S. cerevisiae mlh1 rad18 strain growth inhibition, hits give high values. The essentials: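 Yeast w/ defined DNA-repair lesions; compound exposure; growth vs vehicle controls → % inhibition.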
Where [7] appears, read: at 5.0 µM (retest, dose inferred, filed as 0.5).
[8] abbreviates: at 50.0 µM (retest, dose inferred, filed as 5.0).

As to `N#C[S-].[La+3].c1cnc2c(c1)ccc1cccnc12.c1cnc2c(c1)ccc1cccnc12.c1cnc2c(c1)ccc1cccnc12`, the growth inhibition in assay [1] (setting [7]) is 97% (active); in assay [1] (setting [8]) it was 98% (active); in assay [1] (at 50.0 µM) it was 91.9% (active); in assay [2] (setting [7]) it was 99% (active); in assay [2] (setting [8]), 99% (active); in assay [2] (at 50.0 µM) it was 94.4% (active). Further, the growth inhibition in assay [3] (setting [7]) is 99% (active); in assay [3] (setting [8]), 99% (active); in assay [3] (at 50.0 µM) it was 93.5% (active); in assay [4] (setting [7]), 95% (active); in assay [4] (setting [8]), 98% (active); in assay [4] (at 50.0 µM), 92.7% (active). Also, the growth inhibition in assay [5] (setting [7]) is 99% (active); in assay [5] (setting [8]), 99% (active); in assay [5] (at 50.0 µM) it was 92.1% (active); in assay [6] (setting [7]), 98% (active); in assay [6] (setting [8]), 98% (active); in assay [6] (at 50.0 µM), 91.3% (active).

`CC(=O)C(CN(CC(C)C)CC(C)C)C(c1ccccc1)c1c(O)c2ccccc2oc1=O` (stereo not given): the growth inhibition in assay [1] (setting [7]) is 0%; in assay [1] (setting [8]) it was 0%; in assay [1] (at 50.0 µM) it was 80.1% (active); in assay [2] (setting [7]) it was -12%; in assay [2] (setting [8]), -12%; in assay [2] (at 50.0 µM), 73.7% (active). Also, the growth inhibition in assay [3] (setting [7]) is -2%; in assay [3] (setting [8]) it was -2%; in assay [3] (at 50.0 µM), 85% (active); in assay [4] (setting [7]), -10%; in assay [4] (setting [8]) it was -10%; in assay [4] (at 50.0 µM), 83.2% (active). The growth inhibition in assay [5] (setting [7]) is -1%; in assay [5] (setting [8]) it was -1%; in assay [5] (at 50.0 µM), 78.8% (active); in assay [6] (setting [7]) it was 7%; in assay [6] (setting [8]) it was 7%; in assay [6] (at 50.0 µM) it was 81.9% (active).

Regarding `O=C(O)CN1CCN(CC(=O)O)CC(=O)[O][Hg][O]C(=O)C1`, the growth inhibition is 100% (active) in assay [1] (setting [7]); 99% (active) in assay [1] (setting [8]); 99.3% (active) in assay [1] (at 50.0 µM); 100% (active) in assay [2] (setting [7]); 100% (active) in assay [2] (setting [8]); 99.4% (active) in assay [2] (at 50.0 µM). For the same compound, the growth inhibition was 99% (active) in assay [3] (setting [7]); 99% (active) in assay [3] (setting [8]); 99.5% (active) in assay [3] (at 50.0 µM); 99% (active) in assay [4] (setting [7]); 99% (active) in assay [4] (setting [8]); 98.3% (active) in assay [4] (at 50.0 µM). The growth inhibition was 100% (active) in assay [5] (setting [7]); 100% (active) in assay [5] (setting [8]); 99.3% (active) in assay [5] (at 50.0 µM); 99% (active) in assay [6] (setting [7]); 99% (active) in assay [6] (setting [8]); 99.2% (active) in assay [6] (at 50.0 µM).

Consider `CNP(=O)(Oc1cc(Cl)c(Cl)cc1Cl)N1CCN(c2ccccc2)CC1` (stereo not given), for which the growth inhibition in assay [1] (setting [7]) is 12%; in assay [1] (setting [8]) it was 81% (active); in assay [1] (at 50.0 µM), 98.8% (active); in assay [2] (setting [7]), 36%; in assay [2] (setting [8]), 48%; in assay [2] (at 50.0 µM), 98% (active). The growth inhibition is 8% in assay [3] (setting [7]); 72% (active) in assay [3] (setting [8]); 98% (active) in assay [3] (at 50.0 µM); 25% in assay [4] (setting [7]); 53% in assay [4] (setting [8]); 97.8% (active) in assay [4] (at 50.0 µM). The growth inhibition in assay [5] (setting [7]) is 11%; in assay [5] (setting [8]), 86% (active); in assay [5] (at 50.0 µM), 97.5% (active); in assay [6] (setting [7]) it was -5%; in assay [6] (setting [8]), 91% (active); in assay [6] (at 50.0 µM) it was 97.4% (active).

As to `CN1C(=O)C2(C)SSC1(C)C(=O)N2C`, the growth inhibition in assay [1] (setting [7]) is 45%; in assay [1] (setting [8]), 95% (active); in assay [1] (at 50.0 µM), 97.2% (active); in assay [2] (setting [7]), 27%; in assay [2] (setting [8]), 95% (active); in assay [2] (at 50.0 µM) it was 93.8% (active). For the same compound, the growth inhibition in assay [3] (setting [7]) was 43%; in assay [3] (setting [8]), 96% (active); in assay [3] (at 50.0 µM) it was 97.5% (active); in assay [4] (setting [7]), 10%; in assay [4] (setting [8]), 85% (active); in assay [4] (at 50.0 µM) it was 87.7% (active). Besides, the growth inhibition in assay [5] (setting [7]) is 17%; in assay [5] (setting [8]), 93% (active); in assay [5] (at 50.0 µM), 95.5% (active); in assay [6] (setting [7]), 57%; in assay [6] (setting [8]) it was 97% (active); in assay [6] (at 50.0 µM), 98.6% (active).

With `CCOP(=S)(OCC)SSSP(=S)(OCC)OCC`, the growth inhibition in assay [1] (setting [7]) was 6%; in assay [1] (setting [8]) it was 71% (active); in assay [1] (at 50.0 µM), 1.6%; in assay [2] (setting [7]) it was 5%; in assay [2] (setting [8]), 62%; in assay [2] (at 50.0 µM), 57.8%. In addition, the growth inhibition in assay [3] (setting [7]) is 7%; in assay [3] (setting [8]) it was 78% (active); in assay [3] (at 50.0 µM) it was 15.7%; in assay [4] (setting [7]) it was 5%; in assay [4] (setting [8]) it was 20%; in assay [4] (at 50.0 µM) it was 65.8%. In addition, the growth inhibition in assay [5] (setting [7]) was 2%; in assay [5] (setting [8]) it was 84% (active); in assay [5] (at 50.0 µM), 70% (active); in assay [6] (setting [7]) it was 4%; in assay [6] (setting [8]), 49%; in assay [6] (at 50.0 µM), 33.9%.

With `C[CH2][Pb]([CH2]C)([CH2]C)[O]C(=O)COc1ccc(Cl)cc1Cl`, the growth inhibition was 29% in assay [1] (setting [7]); 84% (active) in assay [1] (setting [8]); 91.5% (active) in assay [1] (at 50.0 µM); 14% in assay [2] (setting [7]); 89% (active) in assay [2] (setting [8]); 95.1% (active) in assay [2] (at 50.0 µM). Besides, the growth inhibition in assay [3] (setting [7]) was 3%; in assay [3] (setting [8]), 94% (active); in assay [3] (at 50.0 µM), 95% (active); in assay [4] (setting [7]), 2%; in assay [4] (setting [8]), 91% (active); in assay [4] (at 50.0 µM), 85.7% (active). For the same compound, the growth inhibition in assay [5] (setting [7]) is -4%; in assay [5] (setting [8]), 95% (active); in assay [5] (at 50.0 µM) it was 95.6% (active); in assay [6] (setting [7]), 29%; in assay [6] (setting [8]), 96% (active); in assay [6] (at 50.0 µM) it was 97% (active).

On to `OC1CC([CH2][Hg][I])OC([CH2][Hg][I])C1` (stereo not given), for which the growth inhibition was 99% (active) in assay [1] (setting [7]); 98% (active) in assay [1] (setting [8]); 92.8% (active) in assay [1] (at 50.0 µM); 100% (active) in assay [2] (setting [7]); 99% (active) in assay [2] (setting [8]); 97.3% (active) in assay [2] (at 50.0 µM). Moreover, the growth inhibition was 99% (active) in assay [3] (setting [7]); 99% (active) in assay [3] (setting [8]); 96.5% (active) in assay [3] (at 50.0 µM); 99% (active) in assay [4] (setting [7]); 99% (active) in assay [4] (setting [8]); 97.2% (active) in assay [4] (at 50.0 µM). Moreover, the growth inhibition in assay [5] (setting [7]) is 99% (active); in assay [5] (setting [8]), 99% (active); in assay [5] (at 50.0 µM), 98.5% (active); in assay [6] (setting [7]), 99% (active); in assay [6] (setting [8]), 99% (active); in assay [6] (at 50.0 µM), 86.2% (active).

As for `O=[N+]([O-])c1cc(Cl)ccc1S(=O)(=O)F`, the growth inhibition is 98% (active) in assay [1] (setting [7]); 98% (active) in assay [1] (setting [8]); 99.7% (active) in assay [1] (at 50.0 µM); 98% (active) in assay [2] (setting [7]); 99% (active) in assay [2] (setting [8]); 99.6% (active) in assay [2] (at 50.0 µM). Moreover, the growth inhibition in assay [3] (setting [7]) is 99% (active); in assay [3] (setting [8]), 99% (active); in assay [3] (at 50.0 µM), 99.5% (active); in assay [4] (setting [7]), 98% (active); in assay [4] (setting [8]) it was 98% (active); in assay [4] (at 50.0 µM) it was 99.2% (active). Besides, the growth inhibition in assay [5] (setting [7]) is 98% (active); in assay [5] (setting [8]), 98% (active); in assay [5] (at 50.0 µM), 99.5% (active); in assay [6] (setting [7]), 96% (active); in assay [6] (setting [8]) it was 98% (active); in assay [6] (at 50.0 µM), 99.5% (active).

With `O=C(CBr)Nc1ccc(Cl)cc1`, the growth inhibition in assay [1] (setting [7]) was 99% (active); in assay [1] (setting [8]) it was 99% (active); in assay [1] (at 50.0 µM) it was 98.8% (active); in assay [2] (setting [7]), 99% (active); in assay [2] (setting [8]), 99% (active); in assay [2] (at 50.0 µM), 99.3% (active). For the same compound, the growth inhibition in assay [3] (setting [7]) is 99% (active); in assay [3] (setting [8]), 99% (active); in assay [3] (at 50.0 µM), 99.6% (active); in assay [4] (setting [7]), 98% (active); in assay [4] (setting [8]), 99% (active); in assay [4] (at 50.0 µM), 98.7% (active). The growth inhibition in assay [5] (setting [7]) was 98% (active); in assay [5] (setting [8]) it was 99% (active); in assay [5] (at 50.0 µM) it was 99.4% (active); in assay [6] (setting [7]) it was 98% (active); in assay [6] (setting [8]), 98% (active); in assay [6] (at 50.0 µM), 99.2% (active).
